From PubChem BioAssay (EPA / NIEHS)
Values joined by “and” are separate entries in the source; they are usually repeats but may differ in a detail not shown here. Identical values can stand only once. Active and inactive are the calls of the source. Rule for the calls: active = hit-call score of the fitted dose curve at least 0.9, where 1 is the maximum; inactive = score below 0.9.

The compounds below were run on Intercellular Adhesion Molecule 1 (ICAM1), ICAM1 (gene 3383) (assay: BSK_3C_ICAM1: BioMAP Diversity Plus: 3C Assay for Intercellular Adhesion Molecule 1 (ICAM1) Biomarker Activity (AID 2283003)). Conditions: primary human endothelial cells (HUVEC); actives raise or lower the signal.
Description: BSK_3C is a cell-based, multiplexed-readout assay that uses umbilical vein endothelium, a human vascular primary cell, with measurements taken at 24 hours after chemical dosing in a 96-well plate.BSK_3C_ICAM1 is an assay component measured in the BSK_3C assay. It measures ICAM-1 antibody related to regulation of gene expression using ELISA technology.Data from the assay component BSK_3C_ICAM1 was analyzed into 1 assay endpoint. This assay endpoint, BSK_3C_ICAM1, was analyzed with bidirectional fitting relative to DMSO as the negative control and baseline of activity. Using a type of binding reporter, gain or loss-of-signal activity can be used to understand changes in the signaling as they relate to the gene ICAM1. Furthermore, this assay endpoint can be referred to as a primary readout, because this assay has produced multiple assay endpoints where this one serves a signaling function. To generalize the intended target to other relatable targets, this assay endpoint is annotated to the cell adhesion molecules intended target family, where the subfamily is Immunoglobulin CAM.
The levels of cell surface (or secreted, indicated by the prefix "s") biomarker endpoints were measured by ELISA. Overt cytotoxicity to cells in confluent adherent cultures (all systems other than the BT system) was assessed by measuring total protein levels using sulforhodamine B (SRB) staining in parallel cultures at the time of biomarker measurements, indicated as SRB endpoints. For proliferation assays for adherent cell types, individual cell types are cultured at sub-confluence and relative cell numbers quantified by SRB staining at time points optimized for each system (48 h: 3C and CASM3C systems; 72 h: BT and HDF3CGF systems; 96 h: SAg system). SRB was performed by staining cells with 0.1% SRB after fixation with 10% TCA and reading wells at 560 nm.Viability and proliferation of PBMC (T cells) was quantified by Alamar Blue reduction for the SAg and BT systems. For PBMC viability (referred to as PBMC Cytotoxicity within the assay endpoint names), cells were plated (75,000/well in a 96-well plate) and then chemical samples added for 1 h before addition of activators, SEB and TSST-1 (20 ng/mL final concentration each). Cells were incubated for 90 h. Then, Alamar Blue (20 uL/well) (Invitrogen, Cat DAL1100) was added for 6 h, and the plates were read with a fluorescence microplate reader at 546/580 nm (excitation/emission). For PBMC proliferation, cells were plated and activated as above but incubated for only 16 h prior to addition of Alamar Blue. Plates were read after 6 h.

For CCc1ccc(C(c2ccc(CC)cc2)C(Cl)Cl)cc1, which outcome is on record?
The outcome was “inactive”.

O=C(O)C(F)(F)C(F)(F)OC(F)(F)F was tested. Which outcome did it give?
The outcome was “inactive”.

How did the outcome turn out when FC(F)(F)C(F)(F)C(F)(F)C(F)(F)C(F)(F)CCI was run?
The outcome was “inactive”.

How did the outcome turn out when O=P(O)(O)OCCC(F)(F)C(F)(F)C(F)(F)C(F)(F)C(F)(F)C(F)(F)F was run?
Its outcome is “inactive”.

For O=C(O)C(F)(OC(F)(F)C(F)(OC(F)(F)C(F)(F)C(F)(F)F)C(F)(F)F)C(F)(F)F (stereo not given), which outcome is on record?
The outcome was “inactive”.

With CO[Si](OC)(c1ccccc1)c1ccccc1 as the compound, how does the outcome read?
Its outcome is “inactive”.

How did the outcome turn out when C=CC(F)(F)C(F)(F)C(F)(F)C(F)(F)C(F)(F)C(F)(F)C(F)(F)C(F)(F)F was run?
Its outcome is “inactive”.

For O=S(=O)(OCCOC(F)(F)F)C(F)(F)F, which outcome is on record?
The outcome was “inactive”.

How did the outcome turn out when CC(CCl)OP(=O)(OC(C)CCl)OC(C)CCl (stereo not given) was run?
The outcome was “inactive”.

Which outcome does the source give for O=C(O)C(F)(F)C(F)(F)C(F)(F)C(F)(F)F here?
The outcome was “inactive”.

For C=C(C)C(=O)OCC(F)(F)C(F)(F)C(F)(F)F, which outcome is on record?
Its outcome is “inactive”.

How did the outcome turn out when CC(=O)Nc1ccc(N=Nc2cc(C)ccc2O)cc1 was run?
The outcome was “inactive”.

With FC(F)(I)C(F)(F)C(F)(F)C(F)(F)I as the compound, how does the AC50 read?
The AC50 was 39.6 µM (active) and 45.6 µM (active) and 52.7 µM (active).

How did the outcome turn out when CS(C)(=O)=O was run?
The outcome was “inactive”.

How did the outcome turn out when FC(F)(F)C(F)(F)C(F)(F)C(F)(F)C(F)(F)C(F)(F)CC1CO1 (stereo not given) was run?
Its outcome is “inactive”.

Nc1ccc([N+](=O)[O-])cc1O was tested. Which outcome did it give?
Its outcome is “inactive”.

O=C(O)C(F)(F)C(F)(F)C(F)(F)C(F)(F)C(F)(F)C(F)(F)C(F)(F)C(F)(F)C(F)(F)C(F)(F)C(F)(F)C(F)(F)F was tested. Which outcome did it give?
Its outcome is “inactive”.

How did the AC50 turn out when CCCCCCCCCCCCCCCC[N+](C)(C)Cc1ccccc1 was run?
Its AC50 is 2.35 µM (active).

For C=CC(=O)OCC(F)(F)C(F)(F)C(F)(F)C(F)(F)C(F)(F)C(F)(F)C(F)(F)F, which outcome is on record?
Its outcome is “inactive”.

For OCC(F)(F)C(F)(F)C(F)(F)C(F)(F)C(F)(F)C(F)F, which outcome is on record?
The outcome was “inactive”.

How did the outcome turn out when OCC(F)(F)C(F)(F)C(F)(F)F was run?
Its outcome is “inactive”.

O=C(Cl)C(F)(F)C(F)(F)C(F)(F)C(F)(F)C(F)(F)C(F)(F)C(F)(F)C(F)(F)F was tested. Which outcome did it give?
Its outcome is “inactive”.

How did the outcome turn out when OCCCC(F)(F)C(F)(F)C(F)(F)F was run?
Its outcome is “inactive”.

Which outcome does the source give for O=C(O)C(F)(F)C(F)(F)C(F)(F)C(F)(F)C(F)(F)C(F)(F)C(F)(F)C(F)(F)C(F)(F)C(F)F here?
Its outcome is “inactive”.

How did the outcome turn out when C=C(C)C(=O)OCC(F)(F)C(F)(F)C(F)(F)C(F)(F)C(F)(F)C(F)(F)C(F)(F)F was run?
Its outcome is “inactive”.

For CCO[Si](CCC(F)(F)C(F)(F)C(F)(F)C(F)(F)C(F)(F)C(F)(F)F)(OCC)OCC, which outcome is on record?
Its outcome is “inactive”.

How did the outcome turn out when CCCCC(CC)COP(=O)(O)OCC(CC)CCCC (stereo not given) was run?
Its outcome is “inactive”.

With O=C(CC(=O)C(F)(F)C(F)(F)F)C(F)(F)F as the compound, how does the outcome read?
Its outcome is “inactive”.

FC(F)(F)C(F)(F)C(F)(F)C(F)(F)C(F)(F)C(F)(F)C(F)(F)I was tested. Which outcome did it give?
Its outcome is “inactive”.

For FC(F)(Br)C(F)(F)C(F)(F)C(F)(F)C(F)(F)C(F)(F)Br, which outcome is on record?
Its outcome is “inactive”.

With FC(F)(F)C(F)(F)C(F)(F)C(F)(F)CCI as the compound, how does the outcome read?
Its outcome is “inactive”.

Which outcome does the source give for O=C(O)C(F)(OC(F)(F)C(F)(OC(F)(F)C(F)(OC(F)(F)C(F)(F)C(F)(F)F)C(F)(F)F)C(F)(F)F)C(F)(F)F (stereo not given) here?
The outcome was “inactive”.

Which outcome does the source give for CCCCNc1ccccc1 here?
The outcome was “inactive”.

Cc1ccc(S(=O)(=O)OCC(F)(F)C(F)(F)C(F)(F)C(F)(F)C(F)(F)C(F)F)cc1 was tested. Which outcome did it give?
The outcome was “inactive”.

With FC(F)(F)C(F)(F)C(F)(F)CI as the compound, how does the outcome read?
Its outcome is “inactive”.

How did the outcome turn out when FC(F)(F)C(F)(F)CNCC(F)(F)C(F)(F)F was run?
The outcome was “inactive”.

Which outcome does the source give for FC(F)(F)C(F)(F)C(F)(F)C(F)(F)C(F)(F)C(F)(F)C(F)(F)C(F)(F)F here?
Its outcome is “inactive”.

For Oc1ccc(Nc2ccccc2)cc1, which outcome is on record?
Its outcome is “inactive”.

O=C(O)C=C(C(F)(F)F)C(F)(F)F was tested. Which outcome did it give?
The outcome was “inactive”.

O=C(O)C(F)(F)C(F)(F)C(F)(F)C(F)(F)C(F)(F)C(F)(F)C(F)(F)C(F)(F)Cl was tested. Which outcome did it give?
Its outcome is “inactive”.
